Measured values taken from ChEMBL document CHEMBL3988442, “University of Dundee, Small-Polar-MMV Screening Library” (2021).
Results with a measured potency or affinity are listed apart.

These compounds were tested against Protein translocase subunit SecA (Escherichia coli (strain K12)) (UniProt P10408) (assay: Assay to Identify E. coli SecA ATPase Inhibitors). Settings: 30 µM.
Chain of Protein translocase subunit SecA (Escherichia coli (strain K12)) (P10408 whole entry): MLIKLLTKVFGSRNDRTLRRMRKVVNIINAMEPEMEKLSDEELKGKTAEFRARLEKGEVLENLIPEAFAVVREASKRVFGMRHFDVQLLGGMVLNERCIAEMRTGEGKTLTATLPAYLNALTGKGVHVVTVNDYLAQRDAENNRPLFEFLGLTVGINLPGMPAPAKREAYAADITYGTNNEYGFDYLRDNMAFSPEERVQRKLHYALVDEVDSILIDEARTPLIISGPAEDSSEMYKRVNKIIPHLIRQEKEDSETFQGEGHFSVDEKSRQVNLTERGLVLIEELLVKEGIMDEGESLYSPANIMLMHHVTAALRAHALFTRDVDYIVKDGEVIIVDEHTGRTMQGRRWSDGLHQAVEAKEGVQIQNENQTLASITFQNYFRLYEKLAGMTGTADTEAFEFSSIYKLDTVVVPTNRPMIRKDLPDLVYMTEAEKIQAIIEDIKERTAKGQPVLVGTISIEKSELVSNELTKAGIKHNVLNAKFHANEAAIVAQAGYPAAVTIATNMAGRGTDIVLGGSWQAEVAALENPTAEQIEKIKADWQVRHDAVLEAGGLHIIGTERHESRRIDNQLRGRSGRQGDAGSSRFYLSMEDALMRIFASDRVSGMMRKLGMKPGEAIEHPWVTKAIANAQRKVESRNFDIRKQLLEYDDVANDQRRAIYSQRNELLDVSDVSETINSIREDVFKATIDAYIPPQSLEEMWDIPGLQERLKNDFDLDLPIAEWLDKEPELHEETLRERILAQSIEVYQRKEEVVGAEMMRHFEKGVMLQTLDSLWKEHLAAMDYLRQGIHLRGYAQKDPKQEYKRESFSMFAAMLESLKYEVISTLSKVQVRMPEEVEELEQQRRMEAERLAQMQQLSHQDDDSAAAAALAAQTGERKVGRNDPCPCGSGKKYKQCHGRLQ
Assay type: functional
Set-up: scale not given: direction of the effect not stated beside the values
In the case of `Cn1cnnc1C1CCCN(C(=O)c2cc(Cl)c3c(c2)OCO3)C1` (stereo not given), the Percent Effect is reported as -2.96%. Compound `NC(=O)c1ccc(S(=O)(=O)NC(=O)COc2ccc3c(c2)CCC3)cc1` has a Percent Effect of -4.96%. In the case of `Cc1ccccc1N1CCN(C(=O)c2ccc[nH]2)C(C)C1` (stereo not given), the Percent Effect is reported as -7.84%. `CC(C)c1cc(NC(=O)CN2CCC(N3CCNC3=O)CC2)on1` was tested, and the Percent Effect was -2.95%. Work on `O=S(=O)(CCNC1CCc2ncnn2C1)c1ccccc1` (stereo not given) yielded a Percent Effect of -0.316%. Work on `c1ccc(-c2nc(CN3CCOC(Cn4cccn4)C3)no2)cc1` (stereo not given) yielded a Percent Effect of -2.84%. In the case of `COc1ncccc1CNC(=O)NCCNC(=O)c1ccco1`, the Percent Effect is reported as -2.62%. For `c1cnc(N2CCC3(CC2)CN(CC2CC2)c2ccccc23)nc1`, the Percent Effect was -2.71%. In the case of `CN(C)S(=O)(=O)N1CCN(C(=O)c2ccc3ccn(C)c3c2)CC1`, the Percent Effect is reported as -5.48%. With `Cc1ccc(C(CNC(=O)NCc2cc[nH]n2)N2CCOCC2)o1` (stereo not given) the Percent Effect was -3.05%. `COCCc1noc(CN2CCCCC2Cn2cc(C)cn2)n1` (stereo not given) gave a Percent Effect of -0.511%. `O=C(COCc1ccccc1)N1CCC(OCc2cccnc2)CC1` gave a Percent Effect of -7.79%. Work on `CCc1n[nH]c(C2CN(C(=O)c3nc(C)ncc3Cl)CCO2)n1` (stereo not given) yielded a Percent Effect of -2.86%. Compound `COc1cc(CNC(=O)C2CC(=O)N(C(C)C)C2)ccn1` (stereo not given) has a Percent Effect of -1.79%. Compound `O=C(Cc1cccs1)N1CC[C@H]2[C@@H]1CCC(=O)N2c1cccnc1` has a Percent Effect of -2.81%. `CS(=O)(=O)NCc1ncn2c1CN(C(=O)CC1CCCC1)CCC2` was tested, and the Percent Effect was -1.59%. `CCOCC1CC2(CCN(C(=O)c3ccccc3F)CC2)CO1` (stereo not given) showed a Percent Effect of -6.56%. In the case of `CCn1c(C)cc(C(=O)N2CCCC(n3nc(C)nc3C)C2)c1C` (stereo not given), the Percent Effect is reported as -5.54%. With `Cc1cnn(CC2CCCN2CC(=O)Nc2cc(C)nn2C)c1` (stereo not given) the Percent Effect was -2.33%. In the case of `O=C(c1ccco1)N1CCC2(CC1)C(=O)NCCN2CC1CC1`, the Percent Effect is reported as -7.74%. Compound `COc1ccc(C(=O)N2C[C@@H](CN3CCOCC3)[C@@H](CO)C2)c(C)c1` has a Percent Effect of -3.12%. In the case of `O=C(c1ccc(F)cc1F)N1CC[C@H](O)[C@@H](N2CCOCC2)CC1`, the Percent Effect is reported as -1.33%. `Cc1cnn(C(C)C2CC2)c1NC(=O)c1cnccn1` (stereo not given) was tested, and the Percent Effect was -5.04%. Work on `COc1ncc(C2(O)CCN(Cc3ccccc3O)CC2)c(OC)n1` yielded a Percent Effect of -3.88%. With `CC1CCCN(C(=O)c2cccc(CS(C)(=O)=O)c2)C1` (stereo not given) the Percent Effect was 0.484%. `O=C(Nc1cccnc1)[C@H]1C[C@H]2OCC[C@H]2N(C(=O)c2ccsc2)C1` showed a Percent Effect of -4.32%. `CCC1CN(C(=O)c2ccc(Cl)cc2O)CCN1C(C)C` (stereo not given) gave a Percent Effect of -4.41%. With `Cc1cnc(C(=O)N2CCCCC2c2[nH]ncc2S(C)(=O)=O)cn1` (stereo not given) the Percent Effect was -1.18%. Compound `CCN1C(=O)CCCC12CCCN(C(=O)c1conc1C)C2` (stereo not given) has a Percent Effect of -1.85%. In the case of `COc1cc(C(=O)N2CCCS2(=O)=O)ccc1C`, the Percent Effect is reported as -4.9%. Work on `Cc1ncsc1-c1nnc(C2CCN(CC3CCCCC3)CC2)o1` yielded a Percent Effect of 1.3%. For `CCn1cnnc1CNC(=O)N1CCOCC1`, the Percent Effect was -3.29%. In the case of `O=C1C(NCc2nnc3n2CCCC3)CCN1c1ccccc1` (stereo not given), the Percent Effect is reported as -2.98%. With `CC(NC(=O)CCn1cncn1)c1nnc2n1CCCCC2` (stereo not given) the Percent Effect was -3.71%. With `CC(=O)N1[C@H](CN(C)C)C[C@@H]2CN(C(=O)c3cccc(F)c3)CC[C@@H]21` the Percent Effect was -6.12%. For `Cc1ccc(C(N)c2cccc(S(C)(=O)=O)c2)cc1` (stereo not given), the Percent Effect was -4.76%. Compound `COc1cccc2c1OCC(C(=O)N1CCN(S(C)(=O)=O)CC1)C2` (stereo not given) has a Percent Effect of -5.76%. Work on `Cc1ccc(C(=O)N2C[C@@H](OCC3CCOCC3)[C@H]3OCCC[C@H]32)o1` yielded a Percent Effect of -3.48%. For `CC(Cn1cccn1)NC(=O)N1CCN(Cc2cccs2)CC1` (stereo not given), the Percent Effect was -1.74%. In the case of `Cc1nc(C2CCCN(C(=O)CO)C2)cc(N2CCOCC2)n1` (stereo not given), the Percent Effect is reported as -7.77%.

The compounds below were run against T1, Ubiquitin-activating enzyme e1, putative (Leishmania donovani (strain BPK282A1)) (UniProt E9BSI1) (assay: Leishmania donovani Ubiquitin Activating Enzyme (LdE1)). Settings: 30 µM.
T1 sequence (whole entry): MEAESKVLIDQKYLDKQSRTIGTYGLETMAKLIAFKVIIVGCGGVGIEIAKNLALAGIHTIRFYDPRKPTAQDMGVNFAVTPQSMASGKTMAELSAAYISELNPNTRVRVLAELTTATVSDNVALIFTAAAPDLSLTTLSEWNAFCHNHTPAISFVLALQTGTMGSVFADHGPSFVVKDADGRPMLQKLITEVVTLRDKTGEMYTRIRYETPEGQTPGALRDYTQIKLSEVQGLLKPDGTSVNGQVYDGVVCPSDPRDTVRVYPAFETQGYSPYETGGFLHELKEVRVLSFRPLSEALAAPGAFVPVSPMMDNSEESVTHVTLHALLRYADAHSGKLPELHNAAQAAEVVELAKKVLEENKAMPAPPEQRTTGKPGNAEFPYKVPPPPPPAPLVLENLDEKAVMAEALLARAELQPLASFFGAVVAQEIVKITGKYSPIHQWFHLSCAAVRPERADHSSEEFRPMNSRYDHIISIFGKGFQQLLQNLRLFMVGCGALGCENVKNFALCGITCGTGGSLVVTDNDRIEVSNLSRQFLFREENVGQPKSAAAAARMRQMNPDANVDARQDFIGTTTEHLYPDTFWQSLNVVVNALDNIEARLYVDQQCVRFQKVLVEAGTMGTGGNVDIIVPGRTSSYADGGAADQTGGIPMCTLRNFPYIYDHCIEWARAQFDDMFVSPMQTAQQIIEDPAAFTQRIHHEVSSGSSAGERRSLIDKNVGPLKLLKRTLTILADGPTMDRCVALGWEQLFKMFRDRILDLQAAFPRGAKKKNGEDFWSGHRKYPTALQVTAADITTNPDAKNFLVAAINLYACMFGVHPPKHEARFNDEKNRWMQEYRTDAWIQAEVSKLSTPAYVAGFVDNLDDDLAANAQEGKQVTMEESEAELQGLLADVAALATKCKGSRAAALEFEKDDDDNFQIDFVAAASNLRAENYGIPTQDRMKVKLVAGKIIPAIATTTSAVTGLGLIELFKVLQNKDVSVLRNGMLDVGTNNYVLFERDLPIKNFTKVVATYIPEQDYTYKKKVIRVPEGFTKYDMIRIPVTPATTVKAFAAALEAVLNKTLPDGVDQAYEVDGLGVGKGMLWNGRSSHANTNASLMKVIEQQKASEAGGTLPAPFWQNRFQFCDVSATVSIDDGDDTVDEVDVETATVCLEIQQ
Assay type: functional
Set-up: scale not given: direction of the effect not stated beside the values
Compound `Cn1cnnc1C1CCCN(C(=O)c2cc(Cl)c3c(c2)OCO3)C1` (stereo not given) has a Percent Effect of 5.33%. `NC(=O)c1ccc(S(=O)(=O)NC(=O)COc2ccc3c(c2)CCC3)cc1` showed a Percent Effect of 7.69%. With `Cc1ccccc1N1CCN(C(=O)c2ccc[nH]2)C(C)C1` (stereo not given) the Percent Effect was 2.7%. Compound `CC(C)c1cc(NC(=O)CN2CCC(N3CCNC3=O)CC2)on1` has a Percent Effect of 15.6%. `O=S(=O)(CCNC1CCc2ncnn2C1)c1ccccc1` (stereo not given) showed a Percent Effect of 0%. Compound `c1ccc(-c2nc(CN3CCOC(Cn4cccn4)C3)no2)cc1` (stereo not given) has a Percent Effect of 2.67%. With `COc1ncccc1CNC(=O)NCCNC(=O)c1ccco1` the Percent Effect was 13.3%. `c1cnc(N2CCC3(CC2)CN(CC2CC2)c2ccccc23)nc1` was tested, and the Percent Effect was -9.09%. `CN(C)S(=O)(=O)N1CCN(C(=O)c2ccc3ccn(C)c3c2)CC1` showed a Percent Effect of 8.11%. Work on `Cc1ccc(C(CNC(=O)NCc2cc[nH]n2)N2CCOCC2)o1` (stereo not given) yielded a Percent Effect of 12.8%. With `COCCc1noc(CN2CCCCC2Cn2cc(C)cn2)n1` (stereo not given) the Percent Effect was -2.56%. `O=C(COCc1ccccc1)N1CCC(OCc2cccnc2)CC1` was tested, and the Percent Effect was 2.7%. Work on `CCc1n[nH]c(C2CN(C(=O)c3nc(C)ncc3Cl)CCO2)n1` (stereo not given) yielded a Percent Effect of 7.79%. `COc1cc(CNC(=O)C2CC(=O)N(C(C)C)C2)ccn1` (stereo not given) gave a Percent Effect of 10.3%. Work on `O=C(Cc1cccs1)N1CC[C@H]2[C@@H]1CCC(=O)N2c1cccnc1` yielded a Percent Effect of 29.9%. `CS(=O)(=O)NCc1ncn2c1CN(C(=O)CC1CCCC1)CCC2` was tested, and the Percent Effect was -1.3%. `CCOCC1CC2(CCN(C(=O)c3ccccc3F)CC2)CO1` (stereo not given) showed a Percent Effect of 6.49%. In the case of `CCn1c(C)cc(C(=O)N2CCCC(n3nc(C)nc3C)C2)c1C` (stereo not given), the Percent Effect is reported as 12.8%. `Cc1cnn(CC2CCCN2CC(=O)Nc2cc(C)nn2C)c1` (stereo not given) gave a Percent Effect of 5.2%. `O=C(c1ccco1)N1CCC2(CC1)C(=O)NCCN2CC1CC1` showed a Percent Effect of 1.3%. In the case of `COc1ccc(C(=O)N2C[C@@H](CN3CCOCC3)[C@@H](CO)C2)c(C)c1`, the Percent Effect is reported as 0%. Compound `O=C(c1ccc(F)cc1F)N1CC[C@H](O)[C@@H](N2CCOCC2)CC1` has a Percent Effect of 6.67%. `Cc1cnn(C(C)C2CC2)c1NC(=O)c1cnccn1` (stereo not given) showed a Percent Effect of 0%. In the case of `COc1ncc(C2(O)CCN(Cc3ccccc3O)CC2)c(OC)n1`, the Percent Effect is reported as 22.7%. `CC1CCCN(C(=O)c2cccc(CS(C)(=O)=O)c2)C1` (stereo not given) was tested, and the Percent Effect was 15.4%. In the case of `O=C(Nc1cccnc1)[C@H]1C[C@H]2OCC[C@H]2N(C(=O)c2ccsc2)C1`, the Percent Effect is reported as 11.7%. `CCC1CN(C(=O)c2ccc(Cl)cc2O)CCN1C(C)C` (stereo not given) gave a Percent Effect of 2.7%. `Cc1cnc(C(=O)N2CCCCC2c2[nH]ncc2S(C)(=O)=O)cn1` (stereo not given) was tested, and the Percent Effect was 4%. `CCN1C(=O)CCCC12CCCN(C(=O)c1conc1C)C2` (stereo not given) showed a Percent Effect of 3.9%. With `COc1cc(C(=O)N2CCCS2(=O)=O)ccc1C` the Percent Effect was -2.67%. In the case of `Cc1ncsc1-c1nnc(C2CCN(CC3CCCCC3)CC2)o1`, the Percent Effect is reported as 14.7%. `CCn1cnnc1CNC(=O)N1CCOCC1` gave a Percent Effect of 0%. For `O=C1C(NCc2nnc3n2CCCC3)CCN1c1ccccc1` (stereo not given), the Percent Effect was 10.3%. For `CC(NC(=O)CCn1cncn1)c1nnc2n1CCCCC2` (stereo not given), the Percent Effect was 20.8%. In the case of `CC(=O)N1[C@H](CN(C)C)C[C@@H]2CN(C(=O)c3cccc(F)c3)CC[C@@H]21`, the Percent Effect is reported as 9.09%. With `Cc1ccc(C(N)c2cccc(S(C)(=O)=O)c2)cc1` (stereo not given) the Percent Effect was 10.7%. For `COc1cccc2c1OCC(C(=O)N1CCN(S(C)(=O)=O)CC1)C2` (stereo not given), the Percent Effect was 16.2%. In the case of `Cc1ccc(C(=O)N2C[C@@H](OCC3CCOCC3)[C@H]3OCCC[C@H]32)o1`, the Percent Effect is reported as 14.3%. `CC(Cn1cccn1)NC(=O)N1CCN(Cc2cccs2)CC1` (stereo not given) showed a Percent Effect of 18.7%. `Cc1nc(C2CCCN(C(=O)CO)C2)cc(N2CCOCC2)n1` (stereo not given) gave a Percent Effect of 0%.
